Source: PubChem BioAssay
TRHR enhancer – allosteric enhancers of human TRH receptor | P34981 | TRHR cells, fluo-8 calcium fluorescence, EC20 TRH enhancement | enhancement, % at 2 µM | 360,000 tested, 0.66% active | AID 493056; in the data active = enhancement above about 30%
Target sequence (P34981 whole entry, looked up): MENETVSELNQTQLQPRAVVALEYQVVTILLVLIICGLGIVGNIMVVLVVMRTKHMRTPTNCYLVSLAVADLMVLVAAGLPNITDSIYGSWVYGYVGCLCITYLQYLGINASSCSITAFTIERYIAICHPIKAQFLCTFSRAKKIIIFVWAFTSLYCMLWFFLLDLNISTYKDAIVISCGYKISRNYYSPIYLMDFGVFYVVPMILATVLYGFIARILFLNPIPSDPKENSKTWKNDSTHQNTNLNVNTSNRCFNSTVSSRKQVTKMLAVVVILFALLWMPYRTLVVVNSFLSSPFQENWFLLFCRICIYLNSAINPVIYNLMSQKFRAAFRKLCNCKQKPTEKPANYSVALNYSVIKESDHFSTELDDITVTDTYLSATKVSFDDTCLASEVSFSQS
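TRHR-expressing cells loaded with fluo-8 calcium dye were read kinetically (ex 480/em 530) during compound addition, then stimulated with an EC20 of TRH (10 nM final). Enhancement of the Gq-mediated intracellular calcium response was scored.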
TRHR ag – activates the human TRH receptor | 360,000 tested, 0.18% active | TRHR cells, calcium flux fluo-8, FDSS agonist mode | P34981 | activation, % at 2 µM
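TRHR-expressing cells, plated overnight in medium with 10% serum, were loaded with fluo-8 calcium dye at room temperature. After a 10 s baseline, library compound was pin-added and calcium release was recorded kinetically (ex 480/em 530) as agonist response.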
D1 agonist – activates the human D1 dopamine receptor | P21728 | HEK293 T-REx D1 cells, calcium flux, agonist mode | activation, % at 2 µM | 360,000 tested, 1% active | AID 504660
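Agonism was scored from calcium flux recorded over 180 s (1 read/s) after pintool compound addition, following a 10-cycle baseline. Cells were inducible force-coupled HEK293 TREx D1, plated overnight at 30 C and loaded with no-wash calcium dye.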
D1 PAM – human D1 dopamine receptor positive modulation. HEK293 TREx D1 cells, calcium flux, dopamine EC20 potentiation. potentiation, % at 10 µM. 360,000 tested, 0.036% active. AID 504651; in the data active = potentiation above about 30%
D1 antag – antagonists of human D1 dopamine receptor; HEK293 TREx D1 cells, calcium flux, dopamine EC80; stronger effect = lower value; activity change, negative = inhibition, % at 10 µM; 360,000 tested, 3.2% active; AID 504652; in the data active = activity change below about -30%
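Tetracycline-induced HEK293 T-REx cells with force-coupled D1 receptor were loaded with a no-wash calcium dye. Compound was added after a 10 s baseline and read kinetically for 180 s; EC80 dopamine was then added and calcium flux followed another 180 s.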
A number is an active result. This is a sample that favours compounds with a hit; in the whole collection about 4.7% have one here. Rule as the data show it, unless noted: active = activation above about 30%; inactive = the rest.

Screening Cc1cc(C)n(-c2ccc(NN=C(C#N)C#N)cc2)n1 returned TRHR enhancer inactive, TRHR ag inactive, D1 agonist 41, D1 PAM inactive and D1 antag -31.
For COC(=O)C1=C(c2ccc(F)cc2OCc2ccccc2)C[C@@H]2CC[C@H]1N2C(=O)NCCc1ccc(F)cc1 the results were TRHR enhancer inactive, TRHR ag inactive, D1 agonist inactive, D1 PAM inactive and D1 antag -32.
`CCN(CC)CCCN=Cc1c(O)n(CCc2ccc(OC)c(OC)c2)c(=O)[nH]c1=O` gave TRHR enhancer inactive, TRHR ag inactive, D1 agonist inactive, D1 PAM inactive and D1 antag inactive.
`CCN(CC)c1ccc(N=Cc2c(O)n(Cc3ccco3)c(=O)[nH]c2=O)cc1` gave TRHR enhancer inactive, TRHR ag inactive, D1 agonist 31, D1 PAM inactive and D1 antag inactive.
Cc1ccc(-n2c(O)c(/C=C/C=Nc3ccccc3)c(=O)[nH]c2=O)cc1 was read as TRHR enhancer inactive, TRHR ag inactive, D1 agonist 50, D1 PAM inactive and D1 antag inactive.
For COCCNC(=O)c1c(NC(=O)c2ccc(Br)o2)n(Cc2ccccc2)c2nc3ccccc3nc12 the results were TRHR enhancer inactive, TRHR ag inactive, D1 agonist 37, D1 PAM inactive and D1 antag inactive.
CCCCCCCSc1cc(OC)c(CCN(C)C)cc1OC was read as TRHR enhancer inactive, TRHR ag inactive, D1 agonist 201, D1 PAM inactive and D1 antag inactive.
COC(=O)C1=C(c2cccc(OCc3ccccc3)c2)C[C@@H]2CC[C@H]1N2C(=O)NCc1ccccc1C(F)(F)F was read as TRHR enhancer 34, TRHR ag inactive, D1 agonist inactive, D1 PAM inactive and D1 antag inactive.
Cc1ccc(-n2c(/C=C/c3ccc(Br)s3)nc3ccccc3c2=O)cc1 was read as TRHR enhancer inactive, TRHR ag inactive, D1 agonist inactive, D1 PAM inactive and D1 antag inactive.
For FC(F)(F)c1cccc(N2CCNCC2)c1 the results were TRHR enhancer inactive, TRHR ag inactive, D1 agonist inactive, D1 PAM inactive and D1 antag -32.
For CCN(CCO)c1ccc(N=Cc2c(O)n(C)c(=S)[nH]c2=O)cc1 the results were TRHR enhancer inactive, TRHR ag inactive, D1 agonist 75, D1 PAM inactive and D1 antag inactive.
O=[N+]([O-])c1ccc(NC2CCN(Cc3ccccc3)CC2)c2ccncc12 was read as TRHR enhancer inactive, TRHR ag inactive, D1 agonist inactive, D1 PAM inactive and D1 antag inactive.
`CCCC(=O)Nc1ccc(N2CCN(CC)CC2)c(Cl)c1` gave TRHR enhancer inactive, TRHR ag inactive, D1 agonist inactive, D1 PAM inactive and D1 antag -41.
Screening COc1cc(CCN)ccc1O returned TRHR enhancer inactive, TRHR ag inactive, D1 agonist inactive, D1 PAM inactive and D1 antag inactive.
`COc1ccc2c3c([nH]c2c1)C(C)=NCC3` gave TRHR enhancer inactive, TRHR ag inactive, D1 agonist inactive, D1 PAM inactive and D1 antag inactive.
`CCOC(=O)C(O)(c1ccc(NC(=O)Oc2ccccc2)cc1)C(F)(F)F` (configuration not stated) gave TRHR enhancer inactive, TRHR ag inactive, D1 agonist inactive, D1 PAM inactive and D1 antag inactive.
Screening FC(F)(F)c1ccc(CN2CCNCC2)cc1 returned TRHR enhancer inactive, TRHR ag inactive, D1 agonist inactive, D1 PAM inactive and D1 antag inactive.
Screening CC1CN=C(Nc2ccc(F)c(Cl)c2)S1 (configuration not stated) returned TRHR enhancer inactive, TRHR ag inactive, D1 agonist inactive, D1 PAM inactive and D1 antag -33.
`CSc1ncc(C(=O)Nc2ccc(Cl)cc2C(=O)c2ccccc2)c(C)n1` gave TRHR enhancer inactive, TRHR ag inactive, D1 agonist inactive, D1 PAM inactive and D1 antag inactive.
CC(C)c1ccc(NC(=O)CN2C(=O)CN=C(c3ccccc3)c3ccccc32)cc1 was read as TRHR enhancer inactive, TRHR ag inactive, D1 agonist inactive, D1 PAM inactive and D1 antag inactive.
O=[N+]([O-])c1ccc(NC2CCCC2)c2ccncc12 was read as TRHR enhancer 35, TRHR ag inactive, D1 agonist inactive, D1 PAM inactive and D1 antag inactive.
For Cc1cccc(NP(=O)(Oc2ccccc2F)Oc2ccccc2F)c1 the results were TRHR enhancer inactive, TRHR ag inactive, D1 agonist inactive, D1 PAM inactive and D1 antag inactive.
CCC(=O)N1CC(=O)Nc2ccc(C)cc2C1c1ccc(F)cc1 (configuration not stated) was read as TRHR enhancer inactive, TRHR ag inactive, D1 agonist inactive, D1 PAM inactive and D1 antag inactive.
`CN1CCN(Cc2ccccc2Sc2ccccc2)CC1` gave TRHR enhancer inactive, TRHR ag inactive, D1 agonist 53, D1 PAM inactive and D1 antag inactive.
CCn1c(O)c(C=Nc2ccc(S(N)(=O)=O)cc2)c(=O)[nH]c1=S was read as TRHR enhancer inactive, TRHR ag inactive, D1 agonist inactive, D1 PAM inactive and D1 antag inactive.
Screening N#CC(C#N)=NNc1ccc(-n2ccc(C(F)(F)F)n2)cc1 returned TRHR enhancer inactive, TRHR ag inactive, D1 agonist 33, D1 PAM inactive and D1 antag -36.
For COc1ccc(Cn2c(O)c(C=NCCN3CCOCC3)c(=O)[nH]c2=O)cc1 the results were TRHR enhancer inactive, TRHR ag inactive, D1 agonist inactive, D1 PAM inactive and D1 antag -37.
Screening CCCC12CN3CC(C)(CN(C1)C3c1c(C)[nH]c(=O)[nH]c1=O)C2=O (configuration not stated) returned TRHR enhancer inactive, TRHR ag inactive, D1 agonist inactive, D1 PAM inactive and D1 antag inactive.
`Cc1cc(C=C(C#N)C#N)ccc1N1CCCC1` gave TRHR enhancer inactive, TRHR ag inactive, D1 agonist 51, D1 PAM inactive and D1 antag inactive.
`CCCCc1nc2ccccc2c(=O)n1-c1ccccc1O` gave TRHR enhancer inactive, TRHR ag inactive, D1 agonist inactive, D1 PAM inactive and D1 antag inactive.
O=c1[nH]c(=O)n(C2CCCCC2)c(O)c1/C=C/C=Nc1ccccc1 was read as TRHR enhancer inactive, TRHR ag 63, D1 agonist 175, D1 PAM inactive and D1 antag inactive.
`COc1ccc(-n2c(O)c(/C(C)=N/Nc3ccccc3)c(=O)[nH]c2=O)cc1` gave TRHR enhancer inactive, TRHR ag inactive, D1 agonist inactive, D1 PAM inactive and D1 antag inactive.
`C=CCn1c(O)c(/C=C/C=Nc2ccccc2)c(=O)[nH]c1=O` gave TRHR enhancer inactive, TRHR ag inactive, D1 agonist inactive, D1 PAM inactive and D1 antag inactive.
